MsrA act: bovine methionine sulfoxide reductase A activation; purified bovine MsrA, absorbance read-out; 360,000 tested, 0.3% active; activation, % at 10.6 µM; in the data active = activation above about 7.5%;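 note: 0% = vehicle and 100% = reference activator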
MsrA inhibitor: bovine MsrA inhibition | inhibition, % at 15.5 µM | purified bovine MsrA, absorbance read-out | 360,000 tested, 0.75% active; in the data active = inhibition above about 4.5%;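 note: 0% = vehicle wells with enzyme and 100% = reference inhibitor wells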
rCAG RNA binder: molecules binding r(CAG) RNA repeats; r(CAG) RNA repeat, TO-PRO-1 dye displacement fluorescence; inhibition, % at 3 µM; 370,000 tested, 1.3% active; AID 651821;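 active = inhibition above the plate cutoff, the mean of all test compounds on that plate plus 3 SD, cut at about 35% in these data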;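 note: 0% = DMSO alone and 100% = 100 µM mitoxantrone as full dye displacement; higher means more dye released from RNA so lower well fluorescence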
sPLA2-III inh: Blocks human group III sPLA2 activity; inhibition, % at 12.2 µM; Q9NZ20; 370,000 tested, 0.56% active; QFRET BODIPY PC-A2 liposome hydrolysis, fluorescence; AID 743126;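 active = inhibition above mean plus 3 SD of compounds lying within the high and low control bounds, cut at about 19% in these data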;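 note: 0% = median of test compound wells and 100% = no enzyme DMSO wells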
Target sequence (Q9NZ20 whole entry, looked up): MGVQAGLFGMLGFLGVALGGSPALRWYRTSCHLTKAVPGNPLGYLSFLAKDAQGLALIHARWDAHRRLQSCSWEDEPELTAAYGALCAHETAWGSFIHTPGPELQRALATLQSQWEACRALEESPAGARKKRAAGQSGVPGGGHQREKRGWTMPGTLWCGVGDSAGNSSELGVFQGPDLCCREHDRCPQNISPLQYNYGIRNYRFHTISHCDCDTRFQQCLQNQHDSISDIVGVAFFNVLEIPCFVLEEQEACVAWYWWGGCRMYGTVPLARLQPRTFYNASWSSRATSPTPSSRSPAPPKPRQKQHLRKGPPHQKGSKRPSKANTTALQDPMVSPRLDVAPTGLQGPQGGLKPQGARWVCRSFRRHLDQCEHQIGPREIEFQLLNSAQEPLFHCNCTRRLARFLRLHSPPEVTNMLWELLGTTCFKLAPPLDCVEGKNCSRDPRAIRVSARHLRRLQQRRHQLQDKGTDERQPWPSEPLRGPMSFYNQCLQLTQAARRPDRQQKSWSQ
rCAG binder conf: r(CAG) RNA repeat binding, confirmation; shares compounds with rCAG RNA binder; TO-PRO-1 dye displacement fluorescence; 4,300 tested, 70% active; inhibition, % at 3 µM; AID 652065;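 active = inhibition above a per-plate cutoff, the mean inhibition of sample wells plus 3 SD, cut at about 35% in these data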;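 note: loss of TO-PRO-1 fluorescence as compound displaces dye from 1x1 AA loop RNA; 0% = DMSO only wells and 100% = 100 µM mitoxantrone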
dCAG dye counter: DNA CAG dye complex inhibition counter-screen; shares compounds with rCAG RNA binder; d(CAG) DNA oligo TO-PRO-1 dye displacement, fluorescence; inhibition, % at 3 µM; 4,300 tested, 94% active; AID 652068;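 active = inhibition above its plate's cutoff, the mean test-well inhibition plus 3 SD, cut at about 4.8% in these data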;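 note: 0% = DNA dye mix with DMSO and 100% = 100 µM mitoxantrone; hits displace the dye from DNA and so lower well fluorescence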
Starred values were filed as active, the others as inactive; nt = no result given. Hits are enriched below; roughly 2.8% of the tested compounds scored in any of these assays.

SMILES	MsrA act	MsrA inhibitor	rCAG RNA binder	sPLA2-III inh	rCAG binder conf	dCAG dye counter
Cc1cc(C)c2nc3sc(=Cc4ccc(-c5ccccc5C(=O)O)o4)c(=O)n3c2c1	-4	-1	28	-3	nt	nt
CC1=C(C(=O)OCc2ccccc2)C(c2ccccc2OS(=O)(=O)c2ccc(C)cc2)NC(=O)N1CCCC(=O)O (stereo not drawn)	nt	-1	35*	3	62*	21*
Cc1cccc(NC(=O)CN2C(=O)N/C(=C\c3ccccc3OCc3ccc(C(=O)O)cc3)C2=O)c1	-7	3	61*	-50	67*	31*
Cc1ccccc1NC(=O)CN1C(=O)CCSc2ccccc21	nt	nt	1	2	nt	nt
O=C(O)c1ccc(N/N=C/c2ccc(OC(=O)c3ccccc3Cl)cc2)cc1	-6	4	81*	-56	68*	28*
O=C(Nc1sc2c(c1C(=O)O)CCCC2)c1ccc(F)cc1	-2	2	25	-8	nt	nt
Cc1ccc(S(=O)(=O)N2[C@@H](c3ccc(Cl)cc3)C(C(=O)O)=CC[C@H]2c2ccc(C(C)C)cc2)cc1	-1	1	83*	-48	89*	61*
CCS(=O)(=O)c1ccc2oc(SCC(=O)NCCc3ccc(OC)cc3)nc2c1	-2	1	6	0	nt	nt
CC(Nc1c([N+](=O)[O-])c(=O)oc2ccccc12)C(Cl)c1ccccc1 (stereo not drawn)	-6	2	6	3	nt	nt
O=C(COc1ccccc1)NCC(c1ccco1)N1CCN(c2ccccc2F)CC1 (stereo not drawn)	-4	1	-13	-10	nt	nt
CCN1C(=O)N[C@@H](CCc2ccccc2)[C@@H](C(=O)OC)[C@H]1C	-1	1	-3	9	nt	nt
CN(C)c1ccc(N=Nc2ccc3ncccc3c2)cc1	-1	-1	2	10	nt	nt
COc1cc(C=Nn2c(-c3cc(-c4ccccc4)n[nH]3)n[nH]c2=S)ccc1OC(C)=O	nt	nt	58*	13	44*	13*
Cc1nc(N/N=C/c2cccc(F)c2)cc(N2CCOCC2)n1	-6	4	-2	14	nt	nt
O=C(O)c1ccccc1-c1ccccc1C(=O)Nc1ccc2c(c1)[nH]c(=O)c1ccccc12	-2	2	68*	-28	62*	27*
COc1cc(/C=C2/SC(=NCc3ccccc3)N(Cc3ccccc3)C2=O)ccc1O	-1	2	38*	-20	42*	23*
CC(Oc1ccccc1)C(=O)Nc1ccc(S(=O)(=O)Nc2nccs2)cc1 (stereo not drawn)	-4	1	10	-17	nt	nt
CCOc1ccc(/C=C/C(=O)c2cc(Br)ccc(=O)c2O)cc1	-6	2	61*	10	47*	22*
CC(C)OC(=O)CC(=O)CSc1nc(-c2ccc(F)cc2)cc(-c2ccccc2)c1C#N	-2	4	16	-2	nt	nt
O=C(NC1CCN(Cc2ccccc2)CC1)c1ccccc1NS(=O)(=O)c1ccc(F)c(F)c1	1	-1	36*	-29	21	3
O=C(NC1CCC1)c1ccc(C#CC2CC2)c[n+]1[O-]	nt	nt	2	14	nt	nt
C/C(=N\NC(=O)c1ccccc1O)c1cccc(NC(=O)c2ccccc2)c1	-2	0	8	-5	nt	nt
O=C(O)CCn1cc(C2CC(c3ccccc3)=NN2c2ccccc2)c(-c2ccccc2)n1 (stereo not drawn)	-6	1	55*	-12	62*	22*
Nc1c(C=C2C=CC(=O)C=C2)c(=O)nc2snc(SCc3ccccc3)n12	-4	1	52*	-15	50*	16*
CNc1ccc(Br)cc(C(=O)/C=C/c2cccc(OC)c2OC)c1=O	-8	2	35*	-6	28	11*
SMILES	MsrA act	MsrA inhibitor	rCAG RNA binder	sPLA2-III inh	rCAG binder conf	dCAG dye counter
N#Cc1c(SCC(=O)O)nc(N2CCCCC2)c2c1CCCC2	-3	3	35*	-10	27	7.1*
COC(=O)c1ccc(C(C(=O)NC2CCCCC2)N(Cc2ccccc2)C(=O)Cc2cccs2)cc1 (stereo not drawn)	-3	0	1	0	nt	nt
CCOC(=O)C(C)/C(C)=N/NC(=O)c1cc2ccccc2cc1O (stereo not drawn)	5	4	44*	2	13	6.7*
CC(C)NC[C@@H](O)c1ccc(O)c(O)c1	-6	-1	8	2	nt	nt
COC(=O)c1ccc(/C=N/NC(=O)c2ccc3nc[nH]c3c2)cc1	-5	1	2	-1	nt	nt
CCCCC[C@@H]1C=C(C(=O)O)[C@H](c2ccc(F)cc2)N1S(=O)(=O)c1ccc(C)cc1	-3	-1	59*	-30	45*	14*
C/C(=N/NC(=O)c1ccc(Cn2cccn2)o1)c1cccc(NC(=O)c2ccncc2)c1	-4	0	2	-2	nt	nt
CCOC(=O)/C(=N/Nc1ccc(C)cc1)S(=O)(=O)c1ccc(Cl)cc1	-2	0	0	1	nt	nt
O=C(O)CC(NC(=O)C1c2ccccc2Oc2ccccc21)c1ccc(Cl)cc1 (stereo not drawn)	5	1	39*	-10	26	4
O=C(COc1ccc(Cl)cc1[N+](=O)[O-])NC1CCCCC1	-4	0	-6	0	nt	nt
O=C(CC1C(=O)NCCN1Cc1cccc(C(F)(F)F)c1)NCCCOc1cccnc1 (stereo not drawn)	-4	1	-2	5	nt	nt
O=C1N=C(N2CCN(c3ccccc3)CC2)S/C1=C/c1cccs1	-6	2	1	-11	nt	nt
Cc1cc(C)nc(NS(=O)(=O)c2ccc(NC(=O)CSc3nc(-c4ccccc4)c(C#N)c(=O)[nH]3)cc2)n1	-4	1	45*	-32	30	7.4*
NC(Cc1ccc(C(F)(F)F)cc1)c1csc(NC(=O)Nc2ccccc2)n1 (stereo not drawn)	2	0	35*	7	16	7.5*
Cn1c2ccccc2c2cc(/C=N/NC(=O)c3cc(O)ccc3O)ccc21	-5	2	66*	17	62*	31*
COc1ccc(/C=C2/SC(=O)N(CCC(=O)Nc3ccc(S(=O)(=O)Nc4nccs4)cc3)C2=O)cc1	-5	5	84*	-65	82*	49*
CC(=O)OC[C@]12CC[C@H]3[C@@](C)(CC[C@H]4C(C)(C)CCC[C@]34C)[C@@H]1CC(C1=CC(=O)OC1O)O2 (stereo partly drawn)	-5	0	18	-12	nt	nt
O=C1/C(=C\c2ccc(O)c(O)c2)SC(=S)N1Cc1ccccc1	6	0	64*	14	69*	38*
Cc1ccc(SCC(=O)NC(=O)Nc2ccc3c(c2)OCCO3)cc1C	-2	-1	-1	-3	nt	nt
O=C(Nc1c(F)cccc1F)C(c1ccccc1)c1ccccc1	-1	1	-1	-3	nt	nt
CCc1nnc(NS(=O)(=O)c2ccc(N3C(=O)C4CC=C(Cl)CC4C3=O)cc2)s1 (stereo not drawn)	2	0	49*	-36	26	7.6*

Assay outcomes from PubChem BioAssay.
